The source of these data is PubChem BioAssay.

Fibroblast growth factor 10 (Homo sapiens), sequence (O15520 whole entry, looked up): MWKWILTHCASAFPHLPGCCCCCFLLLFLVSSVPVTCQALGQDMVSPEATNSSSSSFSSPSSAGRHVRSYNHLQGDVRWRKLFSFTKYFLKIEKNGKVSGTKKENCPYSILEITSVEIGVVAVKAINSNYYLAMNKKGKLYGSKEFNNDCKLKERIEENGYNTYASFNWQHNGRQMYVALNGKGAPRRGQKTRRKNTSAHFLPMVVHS

The first assay has as its target Fibroblast growth factor 10 (Homo sapiens) (UniProt O15520). The assay is described as follows: FGF10 binders on small-molecule microarrays, primary screen, biochemical, small-molecule microarray, 635 nm fluorescence (AID 1102). The settings on record: FGF10 binding, fluorescence 635 nm, higher = more signal.
`CC(C)CNC(=O)[C@@H]1c2ccccc2C(=O)N(Cc2cc(F)cc(C(F)(F)F)c2)[C@H]1c1ccc(CO)cc1` had a composite z-score of 0.301. Compound `C=C(/C(=C/C[C@@H](OC(=O)c1ccncc1)c1ccc(OCCO)cc1)c1cc(C(=O)OC)ccc1OC)C(C)C` came in with a composite z-score of 0.426. On to `C=C(CCCC)/C(=C/C[C@@H](OC(=O)c1ccncc1)c1cccc(OCCO)c1)c1cnc2ccccc2c1`, for which the composite z-score was 1.52.

`C=CCOC(=O)[C@H]1[C@@H]2C(=O)O[C@@H](c3ccccc3)[C@@H](c3ccccc3)N2[C@@H](c2ccc(OCCOC(=O)[C@H]3C[C@H]4C(=O)N[C@@H](Cc5ccccc5)C(=O)N4[C@H]3c3cccc(OCCO)c3)cc2)[C@]12C(=O)Nc1ccc(I)cc12` had a composite z-score of 1.24. `Cc1ccc(S[C@]2(C(=O)NC3CC3)CC(=O)N(Cc3ccccc3Cl)[C@@H]2c2ccc(CO)cc2I)cc1` gave a composite z-score of 1.4. On to `C[C@@H]1ON(c2ccc(C(=O)OC(C)(C)C)cc2)[C@H](c2ccc(Br)cc2)[C@H]1C(=O)N1C(=O)OC[C@H]1Cc1ccccc1`, for which the composite z-score came to 1.17.

Another assay deals with glycogen synthase kinase-3 (GSK3A per assay name; protocol says GSK3B). The assay is described as follows: GSK3 binders on small-molecule microarrays, primary screen, biochemical, small-molecule microarray, 635 nm fluorescence, GSK3A (AID 1103). Also: the record names both GSK3A and GSK3B. The settings on record: small-molecule microarray binding, fluorescence 635 nm; higher = more signal.
In the case of `COc1ccc(C(O)C2C=CC3C(=O)N(c4ccccc4)C(=O)C3N2Nc2ccc(C#N)cc2)c2ccccc12` (configuration not stated), the composite z-score is 0.811. On the same count and under the same terms, to `COCCOC(=O)N1C(=O)[C@@]2(c3ccccc31)[C@H](C(=O)N1CCN(c3ncccn3)CC1)[C@H]1C(=O)O[C@H](c3ccccc3)[C@H](c3ccccc3)N1[C@@H]2c1ccc(OCCO)cc1` belongs 0.402; to `CC=CC(O)C1C=CC2C(=O)N(c3ccccc3)C(=O)C2N1Nc1ccccc1` (configuration not stated), 1.29. With `Cc1ccc(S[C@]2(C(=O)NCC(F)(F)F)CC(=O)N(Cc3ccccc3)[C@@H]2c2ccc(CO)cc2)cc1`, the composite z-score is -0.507. The compound `[N-]=[N+]=Nc1ccccc1C[C@@]1(C(=O)O)N=C(c2ccc(OCCCO)cc2)O[C@@H]1c1ccccc1` gave a composite z-score of 0.0458. Regarding `COCCCNC(=O)[C@]1(Cc2ccccc2CN=[N+]=[N-])N=C(c2ccc(OCCCO)cc2)O[C@@H]1c1ccccc1`, the composite z-score came out at 0.778. Still for that read-out and setting: next, `CC(C)OC(=O)CC(=O)CC(O)c1cccc(C#N)c1` (configuration not stated): 0.646; `CCCC=C(CCC)[C@@H](NP(=O)(c1ccccc1)c1ccccc1)c1ccc(C(F)(F)F)cc1`: 0.734; `CCCN1C(=O)[C@]2(Cc3ccccc3)N=C(c3ccc(OCCCO)cc3)O[C@@H]2c2ccccc21`: 1.32. The compound `C[C@]12C(=O)N(CCCCCCO)[C@@H]3C(=O)N(c4ccc(Cl)cc4)CC=CC31O[C@@H]1/C=C\CCCOC(=O)C12` (some centres not stated) yielded a composite z-score of -0.431. The compound `COCCOC(=O)N1C(=O)[C@@]2(c3ccccc31)[C@H](c1ccc(OCCO)cc1)N1[C@H](c3ccccc3)[C@H](c3ccccc3)OC(=O)[C@H]1[C@@H]2C(=O)Nc1nc2ccccc2s1` showed a composite z-score of 0.986. In turn, `C=CCN1Cc2ccccc2C[C@@]2(N=C(c3ccc(OCCCO)cc3)O[C@H]2c2ccccc2)C1=O` returned a composite z-score of 1.26.

`CN(C)CCCCNC(=O)[C@H]1C[C@H]2C(=O)N3CCC[C@H]3C(=O)N2[C@H]1c1ccc(O)cc1` showed a composite z-score of -0.0328. Compound `COC1(C)CN(Cc2ccccc2Br)[C@H](/C=C/c2ccccc2)[C@H](Cc2ccccc2)O1` (some centres not stated) showed a composite z-score of -0.629. In turn, `COc1cc(OC)c(C(O)C2C=CC3C(=O)N(c4ccccc4)C(=O)C3N2Nc2ccc(C#N)cc2)cc1Br` (configuration not stated) displayed a composite z-score of 0.687. On to `O=C(O)[C@]1(Cc2ccccc2)N=C(c2ccc(OCCCO)cc2)O[C@@H]1c1ccccc1`, for which the composite z-score was -1.23. `O=C1c2ccccc2[C@@]2(Cc3ccccc3N(C3CC3)C2=O)[C@H](c2ccc(CO)cc2)N1C1CCCCC1` showed a composite z-score of -0.492.

Take `COCCOC(=O)N1C(=O)[C@@]2(c3cc(C#CCC(C(=O)OC)C(=O)OC)ccc31)[C@H](c1ccc(OCCO)cc1)N1[C@H](c3ccccc3)[C@H](c3ccccc3)OC(=O)[C@H]1[C@@H]2C(=O)N1CCN(c2ncccn2)CC1`: the composite z-score is 1.07.

`O=C1O[C@@H](c2ccccc2)[C@@H](c2ccccc2)N2[C@@H](c3ccccc3OCCO)[C@]3(C(=O)Nc4ccc(C#CCCO)cc43)[C@@H](C(=O)N3CCN(c4ncccn4)CC3)[C@H]12` displayed a composite z-score of 0.649. Compound `COc1cc(CO)cc(I)c1O[C@H]1C=C(C(=O)NCCO)C[C@@H](N(CC2CCCCC2)C(=O)c2ccc(C(F)(F)F)cc2)[C@@H]1O` displayed a composite z-score of 0.0722. For the compound `Cc1c(NC(=O)/C(C#N)=C/C=C/c2ccccc2[N+](=O)[O-])c(=O)n(-c2ccccc2)n1C`, the composite z-score was found to be 0.417. The compound `CCC[C@@H]1C[C@@]1(CCC)[C@@H](NP(=O)(c1ccccc1)c1ccccc1)c1ccc(Cl)cc1` showed a composite z-score of -0.965. With `C=CCN1C(=O)[C@]2(CC=C)N=C(c3ccc(OCCCO)cc3)O[C@@H]2c2ccccc21`, the composite z-score came out at 0.777. As for `O=C1c2ccccc2[C@](Cc2ccccc2I)(C(=O)NCCN2CCOCC2)[C@H](c2ccc(CO)cc2)N1Cc1ccccc1`, the composite z-score came to 1.04. `COC(=O)[C@@]1(Cc2ccc(F)cc2)[C@H]2c3cc(C(=O)N4CCCC4)n(CCc4c[nH]c5ccc(OC)cc45)c3C[C@H]2CN1C(=O)c1ccccc1` had a composite z-score of 1.18.

Take `O=C1c2ccccc2[C@](Cc2ccccc2I)(C(=O)NCc2ccccc2)[C@H](c2ccc(CO)cc2)N1C1CCCCC1`: the composite z-score stood at 1.08. Still for that read-out and setting: next, `COCC(=C=CC[C@H](O)c1cccc(OCCO)c1)C[C@H](O)c1ccccn1`: -0.214; `CN1C2C=C(CCCO)C(C3C(=O)N(C(N)=O)C(=O)C32)C1c1cccs1` (configuration not stated): 0.386. Still for that read-out and setting: to `CN(C)CCCNC(=O)[C@@H]1c2ccccc2C(=O)N(Cc2ccc(OC(F)(F)F)cc2)[C@H]1c1ccc(CO)cc1` belongs 0.887; to `CC(C)(C)OC(=O)CC[C@]1(C(=O)NCCN2CCOCC2)N=C(c2ccc(OCCCO)cc2)O[C@H]1c1ccccc1`, -1.04; to `CC(C)CNC(=O)[C@@H]1c2ccccc2C(=O)N(Cc2cc(F)cc(C(F)(F)F)c2)[C@H]1c1ccc(CO)cc1`, 0.13. On to `C=C(/C(=C/C[C@@H](OC(=O)c1ccncc1)c1ccc(OCCO)cc1)c1cc(C(=O)OC)ccc1OC)C(C)C`, for which the composite z-score amounted to 0.284. As to `C=C(CCCC)/C(=C/C[C@@H](OC(=O)c1ccncc1)c1cccc(OCCO)c1)c1cnc2ccccc2c1`, the composite z-score was determined as 0.667. For `C=CCOC(=O)[C@H]1[C@@H]2C(=O)O[C@@H](c3ccccc3)[C@@H](c3ccccc3)N2[C@@H](c2ccc(OCCOC(=O)[C@H]3C[C@H]4C(=O)N[C@@H](Cc5ccccc5)C(=O)N4[C@H]3c3cccc(OCCO)c3)cc2)[C@]12C(=O)Nc1ccc(I)cc12`, the composite z-score came out at 1.28. The compound `Cc1ccc(S[C@]2(C(=O)NC3CC3)CC(=O)N(Cc3ccccc3Cl)[C@@H]2c2ccc(CO)cc2I)cc1` showed a composite z-score of 1.27.

As to `C[C@@H]1ON(c2ccc(C(=O)OC(C)(C)C)cc2)[C@H](c2ccc(Br)cc2)[C@H]1C(=O)N1C(=O)OC[C@H]1Cc1ccccc1`, the composite z-score was 1.31.
